Laboratory results taken from PubChem BioAssay AID777 (Sanford-Burnham Center for Chemical Genomics, 2007).
Among all 96,000 compounds or so, about 19,000 (20%) were called active.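 The calls were made as follows: active = blocking of liver enzyme CYP2C9 beyond about 50% at 5 µM (limit read from the data); inactive = the rest.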 The list is a sample of the results.

These compounds were tested against Cytochrome P450 2C9 (Homo sapiens) (UniProt P11712) (assay: blockers of cytochrome P450 2C9 activity – biochemical, luminescence, ADME assay, primary screen (AID 777)). Conditions: CYP2C9 Supersomes, luciferin-H conversion, at 5 µM, active compounds read high.
Chain of Cytochrome P450 2C9 (Homo sapiens) (P11712 whole entry, looked up): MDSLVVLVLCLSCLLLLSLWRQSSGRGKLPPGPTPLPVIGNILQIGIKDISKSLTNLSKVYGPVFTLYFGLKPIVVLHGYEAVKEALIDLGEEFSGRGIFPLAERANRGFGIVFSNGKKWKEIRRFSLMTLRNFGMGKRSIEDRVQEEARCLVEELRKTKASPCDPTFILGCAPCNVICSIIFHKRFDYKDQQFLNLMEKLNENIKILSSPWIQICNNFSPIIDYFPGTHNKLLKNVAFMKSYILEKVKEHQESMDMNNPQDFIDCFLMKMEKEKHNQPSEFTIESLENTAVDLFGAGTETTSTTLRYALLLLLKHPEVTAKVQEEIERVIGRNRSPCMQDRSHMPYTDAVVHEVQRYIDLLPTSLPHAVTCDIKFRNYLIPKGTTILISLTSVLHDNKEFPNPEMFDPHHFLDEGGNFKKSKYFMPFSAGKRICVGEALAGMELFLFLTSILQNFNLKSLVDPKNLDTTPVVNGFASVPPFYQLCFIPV

| SMILES | inhibition |
| --- | --- |
| Cc1cc(NC(=O)c2cc(-c3cccs3)on2)nn1Cc1ccc(Cl)cc1 | -17.2% (inactive) |
| COc1cc(C(=O)OC(C)C(=O)NCC2CCCCC2)cc(NC(=O)c2ccco2)c1OC (configuration not stated) | 81.6% (active) |
| COc1ccc(CCNC(=O)CN(c2ccccc2)S(C)(=O)=O)cc1OC | 4.9% (inactive) |
| CCn1c(SCC(=O)NCC2CCCO2)nc2cc(S(=O)(=O)N3CCCCC3)ccc21 (configuration not stated) | 50.2% (active) |
| CC(c1nnc(SCC(=O)Nc2sccc2C#N)n1-c1ccc(Cl)cc1)N(C)C (configuration not stated) | 50.8% (active) |
| Cn1ncc(Br)c1C(=O)NCc1cccs1 | 1.5% (inactive) |
| CN1C(=O)c2ccc(NC(=O)c3c(F)c(F)c(F)c(F)c3F)cc2C1=O | -24% (inactive) |
| CC(=O)Nc1ccccc1OC(=O)N1CCOCC1 | -0.1% (inactive) |
| O=C(NC1CCc2ccccc21)C12CN(Cc3ccccc3)CC1C(c1cccc([N+](=O)[O-])c1)=NO2 (configuration not stated) | 42.7% (inactive) |
| N/C(=N\OC(=O)CCC1CCCCC1)c1ccccn1 | 0.9% (inactive) |
| COC(=O)c1ccc(NC(=O)CSc2nnc(-c3ccncc3)n2C)cc1 | 57.2% (active) |
| Cc1nnc(NC(=O)CSc2nc(C3CCCCC3)nc3ccccc23)s1 | 20.1% (inactive) |
| Fc1ccc(Br)cc1/C=N/n1cnnc1 | 6.6% (inactive) |
| CS(=O)(=O)c1ccc2nc(NC(=O)CN3CCCCCC3)sc2c1 | 25.1% (inactive) |
| CCOC(=O)c1c(-c2cccc(C)c2)csc1NC(=O)c1c(-c2ccccc2)noc1C | 26.8% (inactive) |
| CC(=O)c1c(N2CCOCC2)nc(=S)n(Cc2ccccc2)c1C | 12.5% (inactive) |
| Cc1ccc(C(=O)Nc2c(C#N)c(C)c(C)n2Cc2ccccc2)cc1 | 22.4% (inactive) |
| Cc1[nH]n(-c2ccc([N+](=O)[O-])cc2)c(=O)c1C=NCCN1CCN(C(=O)c2ccccc2F)CC1 | 16.8% (inactive) |
| Cc1cc(NC(=O)CN2CCC(O)(c3cccc(F)c3)CC2)no1 | 23.3% (inactive) |
| Fc1ccccc1C(c1nnnn1Cc1ccc2c(c1)OCO2)N1CCN(Cc2ccccc2)CC1 (configuration not stated) | 45.6% (inactive) |
| O=C(NCc1ccccn1)Nc1ccc(F)cc1 | 2.9% (inactive) |

| SMILES | inhibition |
| --- | --- |
| CCOC(=O)N1CCN(C(=O)c2cc3c(-c4ccc(Cl)cc4)nn(C)c3s2)CC1 | 25.5% (inactive) |
| COc1cccc(C(CC(=O)NCCN2CCOCC2)NS(=O)(=O)c2ccc(C)cc2)c1OC (configuration not stated) | -7.3% (inactive) |
| O=C(c1ccco1)N1CCN(C(=O)C2CC(c3ccc(Cl)c(Cl)c3)=NO2)CC1 (configuration not stated) | 43.9% (inactive) |
| Cc1ccc(S(=O)(=O)N2CCC(C(=O)OCC(=O)N3CC(=O)Nc4ccccc43)CC2)cc1 | 54.7% (active) |
| Cc1cc(C)n2nc(C(=O)NC(C)(C)C)nc2n1 | -10.2% (inactive) |
| COC(=O)c1cn(CC(=O)NCc2cccs2)c2ccccc12 | 23.2% (inactive) |
| Cc1cc(C(=O)Nc2ccccc2N2CCOCC2)c2ccccc2n1 | 58.2% (active) |
| Nc1nc(SCCOc2ccccc2)n[nH]1 | -8.6% (inactive) |
| CN(C)c1cc[n+](Cc2ccccc2)cc1 | 2.2% (inactive) |
| COc1ccccc1N=C1SC(C)CN1C(=O)C1CCC1 (configuration not stated) | -6.6% (inactive) |
| Cc1nnc2sc(-c3ccco3)nn12 | -2.2% (inactive) |
| O=C(Cn1nnc2ccccc2c1=O)Nc1cc(C(F)(F)F)ccc1N1CCOCC1 | 60.7% (active) |
| CC(=O)NS(=O)(=O)c1ccc(NC(=S)NC(=O)C(C)(C)C)cc1 | -22.1% (inactive) |
| COc1cc(/C=N/O)cc(Br)c1OS(=O)(=O)c1ccc(C)cc1 | 67.9% (active) |
| C/C(=N\O)C1(C)N(O)C(C)(C)C(c2ccc(Br)cc2)=[N+]1[O-] (configuration not stated) | -4.6% (inactive) |
| c1ccc(CSc2ncnc3c2sc2nc(N4CCOCC4)c4c(c23)CCCC4)cc1 | 10.4% (inactive) |
| COc1ccc(NC(=O)Cn2nnc(C(=O)NCCc3ccc(OC)c(OC)c3)c2N)cc1 | 35.6% (inactive) |
| CCCC(=O)N=c1sc2cccc(F)c2n1C | 14.7% (inactive) |
| Cc1cc(=O)oc2ccc(OCC(=O)O)cc12 | 11.6% (inactive) |
| COc1ccc(-n2nnc3c(=O)n(CC(=O)OCc4ccccc4)cnc32)cc1 | -16% (inactive) |
| O=C(CC1(O)C(=O)N(CN2CCOCC2)c2ccccc21)c1ccccc1 (configuration not stated) | -1% (inactive) |

| SMILES | inhibition |
| --- | --- |
| Cc1ccc(-c2csc(N(Cc3ccco3)C(=O)c3cccs3)n2)cc1 | 91.6% (active) |
| CC1CC(C)CN(CC(=O)Nc2ccc(S(N)(=O)=O)cc2)C1 (configuration not stated) | 15.7% (inactive) |
| CCn1c(=N)c(S(=O)(=O)c2ccc(F)cc2)cc2c(=O)n3ccccc3nc21 | -0.6% (inactive) |
| N#CC1=C(N)N(c2ccc(F)cc2)C(=O)C1 | -13.8% (inactive) |
| Cn1nc(-c2ccc(Cl)cc2)c2cc(C(=O)NCc3ccco3)sc21 | 43.4% (inactive) |
| COC(=O)c1ccc(NC(=O)Nc2ccc(C)cc2)cc1 | 34.6% (inactive) |
| Cc1ccc(CNC(=O)C2CC(=O)N(C3CCCCCCC3)C2)cc1 (configuration not stated) | -1.3% (inactive) |
| COc1nc(-c2ccc(Cl)cc2)ccc1-c1noc(-c2cccs2)n1 | 23.2% (inactive) |
| O=C(Nc1ccc(Cl)cc1)N1CCc2[nH]c3ccccc3c2C1 | 14.2% (inactive) |
| CN1CCC2(CC1)NC(=O)NC2=O | -9.5% (inactive) |
| Cc1c(C(=O)Nc2ccccc2Cl)oc2ccc(S(=O)(=O)N3CCC4(CC3)OCCO4)cc12 | 31.2% (inactive) |
| O=C(CN1CCN(C(=O)c2cccc(F)c2)CC1)Nc1ccccc1F | 27.5% (inactive) |
| CCC1CCCCN1CCNC(=O)c1[nH]c(C)c(C(C)=O)c1C (configuration not stated) | 9.6% (inactive) |
| O=C(CC1NCCNC1=O)Nc1ccc(Oc2ccccc2)cc1 (configuration not stated) | 1.6% (inactive) |
| N#Cc1c(NC(=O)CCCN2C(=O)c3ccccc3C2=O)oc(-c2ccccc2)c1-c1ccccc1 | 50.3% (active) |
| CC1CC(C)CN(C/C=C/c2ccccc2[N+](=O)[O-])C1 (configuration not stated) | 9.8% (inactive) |
| Cn1c(SCC(=O)NC2CCCCC2)nnc1-c1cc2ccccc2o1 | 9.1% (inactive) |
| CC1Cc2ccccc2N1CC(=O)Nc1ccc2c(c1)OC(F)(F)O2 (configuration not stated) | 71.6% (active) |
| CN(C)c1nc2n(c(=O)n1)CCO2 | 2.6% (inactive) |
| O=C(/C=C/NNC(=O)c1cccc(Br)c1)c1ccccc1 | 76.7% (active) |
